Assay outcomes deposited in PubChem by The Scripps Research Institute Molecular Screening Center.
The list is not random: actives were taken first. Their share in the collection is about 3.1%.
eLon inh = inhibitors of E. coli Lon protease. P0A9M0. purified E. coli Lon protease, fluorescence polarization. inhibition, % at 7.94 µM. 360,000 compounds, 0.42% hits. AID 602123; in the data active means inhibition above about 13%, passing the limit was not always enough
PAFAH2 inh = PAFAH2 (human) inhibition; recombinant PAFAH2, FP-rhodamine activity probe, fluorescence polarization; inhibition, % at 3.39 µM; 340,000 compounds, 0.99% hits; AID 492956;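 active means inhibition above the mean over all tested compounds plus 3 SD, cut at about 30% in these data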;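 further: inhibitors block probe labeling of enzyme so polarization drops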
Rin1-Abl PPI inh = human Rin1-Abl interaction inhibition | P00519+Q13671 | TR-FRET Rin1/Abl binding, biochemical | inhibition, % at 7.35 µM | 360,000 compounds, 0.4% hits; in the data active means inhibition above about 5%, passing the limit was not always enough
pPAFAH FP inh = inhibitors of human plasma PAF acetylhydrolase (pPAFAH); recombinant pPAFAH, FP-rhodamine probe fluorescence polarization; Q13093; 330,000 compounds, 1.5% hits; inhibition, % at 3.39 µM; AID 463082;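 active means inhibition above the mean inhibition across the screen plus 3 SD, cut at about 25% in these data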;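 further: inhibitors block binding of the rhodamine activity-based probe so polarization drops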
Target sequence (Q13093 whole entry, looked up): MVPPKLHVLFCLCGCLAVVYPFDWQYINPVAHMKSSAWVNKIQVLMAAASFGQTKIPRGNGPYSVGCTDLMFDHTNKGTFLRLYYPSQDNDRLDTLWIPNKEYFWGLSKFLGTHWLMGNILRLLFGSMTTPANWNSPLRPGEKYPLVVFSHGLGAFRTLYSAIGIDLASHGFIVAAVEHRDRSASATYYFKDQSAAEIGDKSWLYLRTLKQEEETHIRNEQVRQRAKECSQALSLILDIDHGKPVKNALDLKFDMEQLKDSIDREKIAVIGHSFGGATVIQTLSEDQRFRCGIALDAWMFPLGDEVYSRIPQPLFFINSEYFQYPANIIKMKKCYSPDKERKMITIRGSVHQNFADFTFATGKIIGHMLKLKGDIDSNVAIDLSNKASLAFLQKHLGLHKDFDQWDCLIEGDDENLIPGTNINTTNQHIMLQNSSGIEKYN
PAFAH1B3 FP inh = PAFAH1B3 (human) inhibition | recombinant PAFAH1B3, FP-rhodamine probe, fluorescence polarization | inhibition, % at 3.39 µM | 340,000 compounds, 0.28% hits | Q15102;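 active means inhibition above the screen-wide average of all tested compounds plus 3 SD, cut at about 25% in these data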
PAFAH1B2 inh = blocks human PAF acetylhydrolase 1b catalytic subunit 2; P68402; recombinant PAFAH1B2, FP-rhodamine activity probe, fluorescence polarization; inhibition, % at 3.39 µM; 340,000 compounds, 1.2% hits;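 active means inhibition above the mean of all tested compounds plus 3 SD, cut at about 24% in these data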
E coli Lon conf = E. coli Lon inhibition confirmation. shares compounds with eLon inh. purified E. coli Lon, fluorescence polarization. inhibition, % at 7.94 µM. 1,400 compounds, 31% hits; in the data active means inhibition above about 16%
A number is an active result.

What do the screens show for `CCCNS(=O)(=O)c1ccc2c(c1)n(C)c(=O)n2C`?
eLon inh: 16.2; PAFAH2 inh: inactive; Rin1-Abl PPI inh: inactive; pPAFAH FP inh: inactive; PAFAH1B3 FP inh: inactive; PAFAH1B2 inh: inactive; E coli Lon conf: inactive

How did COCCCNC(=O)CCc1ccc(S(=O)(=O)Nc2ccc(C)cc2)cc1 do in these assays?
eLon inh: inactive; PAFAH2 inh: inactive; Rin1-Abl PPI inh: inactive; pPAFAH FP inh: inactive; PAFAH1B3 FP inh: inactive; PAFAH1B2 inh: inactive

Results for C=CCN1C(=O)C(=O)N(Cc2nc3ccccc3s2)C1=O ?
eLon inh: inactive; PAFAH2 inh: inactive; Rin1-Abl PPI inh: inactive; pPAFAH FP inh: inactive; PAFAH1B3 FP inh: inactive; PAFAH1B2 inh: inactive

What do the screens show for `Cc1cc(N/N=C/c2ccc3c(c2)OCO3)nc2ccccc12`?
eLon inh: inactive; PAFAH2 inh: inactive; Rin1-Abl PPI inh: inactive; pPAFAH FP inh: inactive; PAFAH1B3 FP inh: inactive; PAFAH1B2 inh: inactive

Results for O=C(NCCc1nnc2ccc(N3CCCC3)nn12)c1ccccc1 ?
eLon inh: 18.9; PAFAH2 inh: inactive; Rin1-Abl PPI inh: inactive; pPAFAH FP inh: inactive; PAFAH1B3 FP inh: inactive; PAFAH1B2 inh: inactive; E coli Lon conf: inactive

How did COc1ccc(CCNC(=O)C(C)SCc2ccccc2)cc1 (configuration not stated) do in these assays?
eLon inh: 19.1; PAFAH2 inh: inactive; Rin1-Abl PPI inh: inactive; pPAFAH FP inh: inactive; PAFAH1B3 FP inh: inactive; PAFAH1B2 inh: inactive; E coli Lon conf: inactive

How did CCn1c2ccccc2c2cc(NC(=O)N3CCOCC3)ccc21 do in these assays?
eLon inh: inactive; PAFAH2 inh: inactive; Rin1-Abl PPI inh: inactive; pPAFAH FP inh: inactive; PAFAH1B3 FP inh: inactive; PAFAH1B2 inh: inactive

Results for O=C(CN1C(=O)NC2(CCCCC2)C1=O)N1CCN(S(=O)(=O)c2ccc(Cl)s2)CC1 ?
eLon inh: 18.8; PAFAH2 inh: inactive; Rin1-Abl PPI inh: inactive; pPAFAH FP inh: inactive; PAFAH1B3 FP inh: inactive; PAFAH1B2 inh: inactive; E coli Lon conf: inactive

How did COc1ccc(Cl)cc1C(=O)NNC(=O)COC(=O)c1cccs1 do in these assays?
eLon inh: inactive; PAFAH2 inh: inactive; Rin1-Abl PPI inh: inactive; pPAFAH FP inh: inactive; PAFAH1B3 FP inh: inactive; PAFAH1B2 inh: inactive

How did CC(=O)C1=C(O)C(=O)N(c2cccc(Br)c2)C1c1ccc(Br)cc1 (configuration not stated) do in these assays?
eLon inh: inactive; PAFAH2 inh: inactive; Rin1-Abl PPI inh: inactive; pPAFAH FP inh: inactive; PAFAH1B3 FP inh: inactive; PAFAH1B2 inh: inactive

How did CC1CCCC(C)N1/N=C/c1ccc([N+](=O)[O-])cc1 (configuration not stated) do in these assays?
eLon inh: inactive; PAFAH2 inh: inactive; Rin1-Abl PPI inh: inactive; pPAFAH FP inh: inactive; PAFAH1B3 FP inh: inactive; PAFAH1B2 inh: inactive
